# “And” between values parts separate entries of the source, which are not always exact repeats. Equal values may be shown once. Inconclusive results are not listed. The source made the active and inactive calls. Calls come from the whole dose curve.
# Experiment: Primary qHTS to identify inhibitors of SARS-CoV-2 cell entry (AID 1645846); note: nearly all actives have a fitted effect of over 45% in size
# Conditions: SARS-CoV-2 pseudovirus cell entry assay, luminescence; activity change, negative = inhibition: at 57.1 µM (top of the series) unless noted; series mostly up to 57.1 µM
# How it was run: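 HEK293 cells stably expressing human ACE2, pre-treated 1 h with compound, then infected with MLV particles pseudotyped with Wuhan-Hu-1 spike (C-terminal 19-aa truncation). Luciferase luminescence after 48 h at 37 °C, normalised to spike PP and bald PP.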
# Potency is the fitted concentration of half-maximal effect.
SMILES,outcome,"activity change, negative = inhibition [%]",Potency
O=C(O)c1cc(=O)[nH]c(=O)[nH]1,inactive,-5.5,
O=C(O)CCCCC(=O)O,inactive,,
NC(N)=NC(=O)Cc1c(Cl)cccc1Cl,inactive,,
CCCCCCCC(=O)OCC(COC(=O)CCCCCCC)OC(=O)CCCCCCC,inactive,,
CCC(=O)c1c(O)cc(O)cc1O,,-5.3,
CC(O)(P(=O)(O)O)P(=O)(O)O,inactive,,
COc1cc(C)c(/C=C/C(C)=C/C=C/C(C)=C/C(=O)O)c(C)c1C,,-1.85,
CCN1C(=O)NC(c2ccccc2)C1=O (centres undefined),,-1.94,
O=C(N[C@H](CO)[C@H](O)c1ccc([N+](=O)[O-])cc1)C(Cl)Cl,,2.2,
NS(=O)(=O)c1cc(Cl)c(Cl)c(S(N)(=O)=O)c1,,-0.105,
C#CCC(Cc1cnc2nc(N)nc(N)c2n1)c1ccc(C(=O)N[C@@H](CCC(=O)O)C(=O)O)cc1 (some centres undefined),,-93.7,
NC1CCN(c2nc3c(cc2F)c(=O)c(C(=O)O)cn3-c2ccc(F)cc2F)C1 (centres undefined),inactive,,
CC(=O)Nc1ccc(OC(=O)c2ccccc2OC(C)=O)cc1,,-2.29,
O=C(O)c1ccccc1Nc1cccc(C(F)(F)F)c1,inactive,,
COc1cc(NS(C)(=O)=O)ccc1Nc1c2ccccc2nc2ccccc12,,,1 µM (active) and 708 nM (active)
COc1ccc(C(=O)NCc2ccc(OCCN(C)C)cc2)cc1OC,,-12.5,
N[C@@H](Cc1cc(I)c(Oc2ccc(O)c(I)c2)c(I)c1)C(=O)O,inactive,,
CC(=O)S[C@@H]1CC2=CC(=O)CC[C@]2(C)[C@H]2CC[C@@]3(C)[C@@H](CC[C@@]34CCC(=O)O4)[C@H]12,,-11,

# Source: PubChem BioAssay (NCATS)
